Compound activity from PubChem.
Rows were chosen to be rich in hits. Some 2.7% of all compounds tested hit in one or more screens of this group.
SKN-1 block = inhibitors of C. elegans SKN-1; C. elegans VP596 Pgst-4::GFP/RFP ratio, acrylamide-induced, 24 h; inhibition, % at 21.8 µM; hit rate 0.49% among 360,000; AID 624304;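 active means interference check ratio from 0.5 to 1.5 plus GFP to RFP signal ratio inhibition reaching or exceeding a fixed threshold, cut at about 30% in these data, passing the limit was not always enough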
MPTP block = inhibitors of mitochondrial permeability transition pore. isolated mouse mitochondria, Ca2+ swelling absorbance, 30 min. inhibition, % at 10 µM. hit rate 1.4% among 360,000. AID 602449;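 active means inhibition of 50% or more, scaled per plate between neutral and stimulator controls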;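 further: 0% = DMSO wells given calcium and 100% = 1 mM EGTA wells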
CendR NRP1 mod = modulators of CendR peptide binding to human neuropilin-1; O14786; FAM-RPARPAR peptide binding to NRP-1, fluorescence polarization; inhibition, % at 25 µM; hit rate 0.85% among 360,000; AID 602438;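 active means inhibition or corrected inhibition above about 18%, plus a signal ratio from 0.5 to 1.5, limit read from the data, passing the limit was not always enough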
F508del corr = correctors of CFTR F508del function in bronchial epithelial cells; hit rate 0.36% among 350,000; activity (quench increase), % at 7.58 µM; AID 720511; CFBE cells, YFP halide quenching; stimulated with forskolin plus potentiator P3; % fluorescence drop versus neutral controls;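 active means mean added fluorescence quench of at least 8% versus neutral control, with both replicates also reaching 8%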;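 further: cells transiently co-express mutant CFTR-F508del with the halide-sensitive YFP; corrector assay measuring rescue of mutant channel to the surface after 24 h compound exposure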
ATG4B inh = inhibitors of human ATG4B cysteine protease; AID 504462; Q9Y4P1; inhibition, % at 8.33 µM; ATG4B cleavage of LC3-PLA2, NBD-HPC fluorescence, 1 h; hit rate 0.51% among 340,000; in the data active means inhibition above about 40%
Target sequence (Q9Y4P1 whole entry, looked up): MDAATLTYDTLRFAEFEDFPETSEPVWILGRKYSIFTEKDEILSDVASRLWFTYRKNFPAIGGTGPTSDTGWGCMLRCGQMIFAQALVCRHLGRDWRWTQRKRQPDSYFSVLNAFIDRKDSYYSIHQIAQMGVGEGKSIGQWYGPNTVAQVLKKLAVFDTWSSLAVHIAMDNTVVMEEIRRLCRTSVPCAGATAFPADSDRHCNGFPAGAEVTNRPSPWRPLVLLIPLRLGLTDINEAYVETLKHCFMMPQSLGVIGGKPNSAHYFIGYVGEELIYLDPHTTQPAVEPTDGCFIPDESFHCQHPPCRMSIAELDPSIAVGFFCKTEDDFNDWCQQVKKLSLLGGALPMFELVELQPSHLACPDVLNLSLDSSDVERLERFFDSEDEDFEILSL
* hit, by the source's call; · = no result shown.

SMILES	SKN-1 block	MPTP block	CendR NRP1 mod	F508del corr	ATG4B inh
CCCC(C(=O)Nc1ccc(S(=O)(=O)N2CCOCC2)cc1)c1ccccc1 (stereo not drawn)	37*	0	-8	0	-6
O=C(Nc1ccc(Cl)cc1)c1cc(S(=O)(=O)Nc2ccccn2)ccc1Cl	-4	1	24*	0	4
Nc1ccn(CC(=O)NCCNc2ccc([N+](=O)[O-])cn2)c(=O)n1	-11	0	28*	0	4
Cc1cnc(C(=O)Nc2cccc3ncccc23)cn1	-12	0	7	·	-2
CCSc1nnc(NC(=O)C(C)(C(F)(F)F)C(F)(F)F)s1	-13	26	5	·	4
O=C(CN1CCN(S(=O)(=O)c2ccc(F)c(Cl)c2)CC1)N1CCc2ccccc2C1	10	-1	5	16*	-4
C(=NNc1ccc2ccccc2n1)c1ccccn1	28	-1	-7	8.2*	·
Cc1noc(C)c1S(=O)(=O)N(C)C[C@@H]1Oc2ccc(NS(C)(=O)=O)cc2CC(=O)N([C@@H](C)CO)C[C@@H]1C	·	·	·	-1	·
Cc1cn([C@H]2C[C@H](O)[C@@H](CCC(=O)NCc3ccccc3)O2)c(=O)[nH]c1=O	7	10	3	1	-3
Clc1ccc(CSc2snnc2-c2ccccc2)cc1	9	8	-3	·	7
O=C(Cn1cnc2cc([N+](=O)[O-])ccc2c1=O)NCCc1ccc(Cl)cc1	2	0	20*	0	-9
Cc1cc(NS(=O)(=O)c2ccc(NC(=O)Cc3ccccc3)cc2)nc(C)n1	4	2	-6	-1	-4
CCCCNC(=O)[C@H]1C[C@H]1[C@@H](O)[C@H](CO)NC(=O)[C@H](CC(C)C)NC(=O)OC(C)(C)C	8	-1	34*	·	2
CCN(CC)c1ccc(N=Nc2ncn[nH]2)cc1	46*	3	-64	-1	6
Cc1ccccc1C(=O)NC(=S)Nc1sc2c(c1C#N)CCC(C)C2 (stereo not drawn)	7	16	-42	·	17
C[C@H]1CN([C@@H](C)CO)S(=O)(=O)c2ccc(C3=CCCC3)cc2O[C@H]1CN(C)C(=O)C1CCOCC1	·	·	·	0	·
COc1cccc(NC(=S)NCCC(c2ccccc2)c2ccccc2)c1	11	4	4	·	16
Cc1ccc(C)c(C(=O)Cn2ncc(Cl)c(Cl)c2=O)c1	8	-1	20*	·	1
C[C@@H]1CN([C@@H](C)CO)S(=O)(=O)c2ccc(C3=CCCC3)cc2O[C@@H]1CN(C)Cc1ccccc1F	·	·	·	2	·
COCC(=O)Nc1ccc2c(c1)[C@H]1C[C@@H](CC(=O)N3CCCCC3)O[C@@H](CO)[C@H]1O2	·	·	·	-1	·
Cc1cc(NC(=O)Nc2cccc([N+](=O)[O-])c2)no1	-9	16	9	-7	-5
NC(=S)N=Nc1c(O)cc(O)c2[nH]c(=O)ccc12	7	1	42*	0	1
COC(=O)CCCC1=CC2=CC(=O)C(C)(OC(=O)c3cccs3)C(=O)C2=CN1CCCOC(C)C (stereo not drawn)	16	-2	28*	-1	-10
COc1ccc(NC(=O)CN2CCN(C3c4ccccc4-c4ccccc43)CC2)c(OC)c1	19	1	-5	·	8
O=C(Nc1cc(C(F)(F)F)ccc1N1CCCC1)C1CC(=O)N(Cc2ccccc2)C1 (stereo not drawn)	-7	-1	24*	-2	·
SMILES	SKN-1 block	MPTP block	CendR NRP1 mod	F508del corr	ATG4B inh
OC[C@@H]1[C@@H](c2ccccc2)C2(CN(Cc3ccccc3F)C2)N1Cc1ccccc1F	·	·	·	10*	·
Clc1ccccc1-c1nc(-c2ccc(Br)o2)no1	67*	0	11	2	18
C/C=C/c1ccc2c(c1)O[C@H](CN(C)C(=O)CN1CCOCC1)[C@H](C)CN([C@@H](C)CO)S2(=O)=O	·	·	·	-1	·
O=C(/C=C/c1ccc(Cl)cc1Cl)Nc1ccc(CN2CCOCC2)cc1	47*	7	0	·	-28
Cc1ccc(S(=O)(=O)N(C)Cc2ccc(C(=O)N/N=C/c3ccc(OC(F)F)cc3OC(F)F)cc2)cc1	20	4	31*	·	-15
COc1ccc(C(C(=O)NC2CCCC2)N(C(=O)c2snc(C(N)=O)c2N)c2ccccc2OC)cc1OC (stereo not drawn)	12	-2	32*	-1	2
Cc1cnc(C(=O)Nc2ccccc2-c2ccc(C)o2)cn1	36*	1	1	·	-10
O=C(Nc1ccccc1)N1CCCCN2[C@@H](CO)[C@H](c3ccc(C#Cc4ccccc4)cc3)[C@@H]2C1	·	·	·	8.1*	·
c1ccc(C(c2nnnn2Cc2ccco2)N2CCN(c3nc4ccccc4s3)CC2)cc1 (stereo not drawn)	5	-4	46*	·	23
C[C@H](CO)N1C[C@H](C)[C@H](CN(C)C(=O)C2CCC2)Oc2ncc(Br)cc2C1=O	·	·	·	2	·
COCC(=O)N1C[C@H](C)[C@H](OC)CN(C)C(=O)c2ccc(NC(=O)C3CCC3)cc2OC[C@@H]1C	·	·	·	2	·
CC(=O)NC(c1ccc(Cl)cc1Cl)c1ccc2cccnc2c1O (stereo not drawn)	15	-1	13	10*	4
O=C(Nc1cc(S(=O)(=O)N2CCCCC2)ccc1Cl)c1ccncc1	10	0	4	0	-6
CCOC(=O)C1CCN(C(=O)c2ccc(Cl)c(S(=O)(=O)N3CCCC3)c2)CC1	-2	-1	30*	0	6
C[C@H](NC(=O)c1nc[nH]c1C(=O)N1CCN(C(=O)OC(C)(C)C)CC1)c1ccccc1	18	2	18	1	2
CC1=Nc2cc(C(=O)O)ccc2Sc2ccc(Br)cc21	8	0	-25	-3	6
CC(C)(C)c1cc[n+](-c2[nH]c(=O)sc2/C=N/NC([S-])=Nc2ccccc2)cc1	-25	0	54*	1	-7
Cn1c(=O)c2c(ncn2CC(COCc2ccccc2)OCc2ccccc2)n(C)c1=O (stereo not drawn)	-2	2	30*	0	-1
CCOc1ccc(-c2nc(-c3cccnc3)no2)cc1	53*	2	-3	·	4
NC(=O)C1CCN(C(=O)CC2(CC(=O)O)CCCCC2)CC1	-1	-1	27*	1	1
COc1ccc(NC(=O)N[C@H]2CC[C@@H](CCNC(=O)Nc3cc(F)ccc3F)O[C@@H]2CO)cc1	·	·	·	-1	·
CN(C)CC(=O)N[C@@H]1CC[C@H](CCn2cc(CN(C)C)nn2)O[C@@H]1CO	·	·	·	1	·
O=C(Cc1ccc(Cl)cc1)Nc1ccc(N2CCCC2)cc1	-17	-1	-20	·	-5
O=C(NCCCn1ccnc1)c1ccc(Cl)c(S(=O)(=O)N2CCOCC2)c1	1	-1	35*	1	4
O=C(NCc1ccccn1)c1n[nH]c2ccccc12	-10	-1	-1	·	-18
COc1ccc(NC(=O)N(C)C[C@@H]2Oc3ccc(NC(=O)Cc4cn(C)c5ccccc45)cc3C(=O)N([C@H](C)CO)C[C@H]2C)cc1	·	·	·	3	·
CC1CC(C)CN(C(=O)/C=C/c2ccc(S(=O)(=O)N3CCOCC3)cc2)C1 (stereo not drawn)	5	0	-2	8.4*	10
Cc1ccc(C2CN(C)C3(C(=O)Nc4ccccc43)C23COc2ccccc2C3=O)cc1 (stereo not drawn)	-18	10	40*	·	-11
N/C(=N\N=C/c1ccc(F)cc1)N/N=C\c1ccc(F)cc1	51*	4	8	-15	-8
